Hits are enriched below; roughly 7.8% of the tested compounds scored in any of these assays.
HCMV antiviral = blocks human cytomegalovirus replication; activity change, negative = inhibition, % at 57.5 µM; hit rate 4.5% among 410,000; AID 1259415; HFF cells, HCMV-luciferase reporter, 72 h; active compounds read low; in the data active = activity change below about -60%; inconclusive = no clear call, values can overlap the other calls; inactive = above about -39%
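Steps: HFFs plated, 16 h 37C; compounds added; HCMV-luciferase added to MOI 1 PFU/cell; 72 h 37C; OneGlo reagent, 5 min room temperature; luminescence read, normalized to controls.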
Vaccinia mCherry = inhibitors of vaccinia virus infection (mCherry reporter signal). Vaccinia virus mCherry reporter infection, fluorescence. Potency, µM (titrated, usually from 36.5 µM), inactives show at the top dose activity change, negative = inhibition, hits mostly inhibitors. hit rate 0.63% among 310,000; calls by dose curve; tested in A549 cells; also: potency is read from the fitted curve at half-maximal effect; nearly all actives have a fitted effect of over 35% in size
LASV entry inh = Lassa virus entry inhibition; hit rate 1.2% among 300,000; Lassa virus pseudotype entry inhibition, cell reporter; Potency, µM (doses to about 37.9 µM), without a hit: at the top dose activity change, negative = inhibition, hits mostly inhibitors; calls by dose curve; tested in HEK293 cells; also: potency is read from the fitted curve at half-maximal effect; nearly all actives have a fitted effect of over 50% in size
HCV inh = inhibitors of hepatitis C virus infection; AID 651820; Potency, µM (titrated, usually from 41.8 µM), without a hit: at the top dose activity change, negative = inhibition, most hits filed as inhibitors; hit rate 3.4% among 340,000; Huh7.5.1 HCVcc-Cre infection, luciferase reporter, 44 h; active = well fitted inhibition curve with a large enough effect; inconclusive = small, poorly fitted or top-dose-only effect, or another doubt; inactive = no such curve, though single readings can be large or run the other way; also: potency is read from the fitted curve at half-maximal effect
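Antiviral activity was scored by luciferase reporter output from cells infected with HCVcc-Cre (~0.5 moi) in presence of compound, 44 h infection period, cells seeded 1,000/well 4 h prior.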
Vaccinia Venus = vaccinia inhibition (Venus reporter) | hit rate 0.46% among 330,000 | Potency, µM (titrated, usually from 36.5 µM), for inactives: at the highest dose activity change, negative = inhibition, usual class: inhibitors | Vaccinia virus Venus reporter expression, fluorescence; calls by dose curve; tested in A549 cells; also: potency is read from the fitted curve at half-maximal effect; nearly all actives have a fitted effect of over 30% in size
Marburg entry inh = blocks Marburg virus binding to or entry into cells. AID 540276. Potency, µM (doses to about 37.8 µM), for the others: top-dose activity change, negative = inhibition, most hits filed as inhibitors. hit rate 1.8% among 300,000. Marburg virus pseudotyped entry inhibition, cell reporter; calls by dose curve; tested in HEK293 cells; also: potency is read from the fitted curve at half-maximal effect
* hit, by the source's call; i = inactive; ? = inconclusive; . = no result given; ! = not active in a repeat; [ ] = dose if it differs, or a comment. % is scaled to controls: 0 for no effect and ±100 for the full control effect.

SMILES	HCMV antiviral	Vaccinia mCherry	LASV entry inh	HCV inh	Vaccinia Venus	Marburg entry inh
Cc1cccc(NC(=O)Cn2c(=O)nc(-c3ccccc3)c3ccccc32)c1C	28	i	?	.	-15%	.
CC(=O)Nc1ccc(S(=O)(=O)/N=C2\C(=O)c3ccccc3C([O-])=C2n2cc[n+](-c3ccccn3)c2)cc1	?	.	.	-5%	.	.
COc1ccc(OC)c(CCNC(=O)c2csc3c2CCCCC3)c1	-62*	-11%	.	.	1%	?
CCCc1cc(C(=O)Nc2cc(C)ccc2O)no1	-69*	?	?	?	-8%	?
Cc1ccccc1C(=O)Nc1ccc(C(=O)OCc2cc(=O)n3nc(C4CC4)sc3n2)cc1	-81*	?	?	.	-24%	.
S=c1[nH]nc(-c2ccncc2)n1/N=C/C=C/c1ccccc1	-9	-29%	0%	6%	-19%	?
Cc1ccc2c(c1)c(=O)c1ccccc1n2CCCC(=O)Nc1ccc(C)c(C)c1	-61*	?	?	.	-29%	.
NC(=O)C1CCN(C(=O)CSc2ccsc2[N+](=O)[O-])CC1	-26	.	.	15%	.	.
Cc1c(Cl)cccc1NC(=O)CSc1nc(=O)n(Cc2cccnc2)c2c1CCC2	16	-9%	0%[46.1 µM]	.	-17%	.
CC(C)(C)C1CCC(OCC(O)CN2CCN(Cc3ccccc3)CC2)CC1 (stereo not given)	0	.	.	32µM*	.	.
CCN1CCN(c2ccc(S(=O)(=O)N3CCOCC3)cc2NC(=O)c2cccc([N+](=O)[O-])c2)CC1	6	?	8%[46.1 µM]	?	-2%	?
Cc1ccc(NC(=O)CSc2nc(=O)n(CCN3CCOCC3)c3c2CCC3)c(C)c1	5	-4%[7.34 µM]	23%[46.1 µM]	.	-5%[7.34 µM]	.
OCC(O)C[n+]1cccc(Br)c1 (stereo not given)	.	38%	.	.	-13%	.
CCCCCCN1C[C@H](O)[C@@H](n2cc(-c3ccc(F)cc3)nn2)C[C@@H]1c1ccc(Cl)cc1	2	?	.	.	?	.
Cc1ccc(-c2ccc(=O)n(CC(=O)NCCc3ccc(Cl)cc3)n2)cc1	3	-5%	3%[46.1 µM]	.	-4%	.
O=C(C1CC(=O)N(c2ccc3c(c2)OCCO3)C1)N1CCN(c2ccccc2)CC1 (stereo not given)	-70*	-9%	-12%	-4%	6%	4%
CCOC(=O)c1nn(-c2ccc3c(c2)OCO3)cc1O	-101*	.	17%	-1%	-13%	-24%
Cc1c(C(=O)NCc2cccs2)oc2ccc(Br)cc12	14	.	?	-2%	.	7.3µM*
O=C(OCC(=O)c1ccc([N+](=O)[O-])cc1)/C(=C/c1ccc(Cl)cc1)NC(=O)c1ccccc1	-65*	-1%	6%	9%	-15%	2%
CCCn1c(SCC(=O)Nc2cccc(S(=O)(=O)N(C)C)c2)nc2ccccc2c1=O	-17	i	-16%[46.1 µM]	?	-10%	11µM*
COc1ccc(CCNc2ncnc3c2cnn3-c2cc(Cl)ccc2C)cc1	-61*	-23%	?	.	-26%	.
COc1ccc(N2CCN(C(=O)CCc3c[nH]c4ccccc34)CC2)cc1	-8	-2%	?	-28%	-8%	-5%[46.1 µM]
C=CCOC(=O)C(C(C)=O)C(NC(=O)OC)c1cccc(F)c1 (stereo not given)	.	.	.	.	.	12%[14.2 µM]
COc1ccccc1CNc1nc(NC(C)C)nc2cc(-c3ccccc3)sc12	-36	?	.	.	?	.
O=S1(=O)c2c(F)cccc2OC(COc2ccccc2)CN1CCc1ccc(F)cc1 (stereo not given)	1	-2%	?	-26%	-12%	.
SMILES	HCMV antiviral	Vaccinia mCherry	LASV entry inh	HCV inh	Vaccinia Venus	Marburg entry inh
COc1ccc(OC)c(C2NC(=S)NC(C)=C2C(=O)Nc2ccccn2)c1 (stereo not given)	-99*	-7%	9%	20%	0%	30%[46.1 µM]
CN(C)Cc1cc(C(C)(C)c2cc(CN(C)C)c(O)c(CN(C)C)c2)cc(CN(C)C)c1O	12	.	?	8%	.	12µM*
COc1ccc(/C=N/NC(=O)c2ccccc2Cl)cc1CSc1nc2ccccc2s1	?	.	13µM*	?	.	?
CCCC(=O)N(C1CC(C)C(C#N)(C#N)C1(C#N)C#N)N(C)C (stereo not given)	-90*	i	?	?	-12%	?
CCOC(=O)c1c(NC(=O)c2ccc(OC)cc2)sc2c1CCCCC2	4	-3%	-17%[46.1 µM]	.	5%	.
Cc1ccc(C2=CC(c3ccc(Cl)cc3)n3nc(-c4ccc(C)cc4)nc3N2)cc1 (stereo not given)	-38	-16%	?	.	-9%	?
CC(Oc1ccccc1)C(=O)N[C@@H]1C(=O)N2[C@@H]1SC(C)(C)[C@@H]2C(=O)OCc1ccccc1 (stereo not given in full)	.	-5%	.	.	-16%	.
Cc1cccc(N2O[C@H]3C=C[C@@H]2C3)n1	38	.	.	.	.	.
O=C1CC(Sc2nnc(-c3ccccc3O)o2)C(=O)N1c1ccccc1 (stereo not given)	-32	i	9.2µM*	25%	6%	-6%
N#CC(C(=O)C1=C(Cl)CCCC1)=C1SCCCS1	.	.	.	.	.	3%
CC(C)(C)OC(=O)N1CCC(c2c(C(=O)N3CCC(c4ccccc4)C3)cnn2-c2cccc(Cl)c2)CC1 (stereo not given)	27	-23%	?	.	-8%	.
Cc1ccc(OCCCCn2nnc3sc4c(c3c2=O)CCC(C)C4)cc1 (stereo not given)	4	-4%	?	.	-5%	-4%[46.1 µM]
COC(=O)c1cc2oc3ccccc3c2n1CC(=O)Nc1cccc(SC)c1	?	-17%	.	.	-6%	?
COC(=O)c1cn(CCOc2ccc(C)cc2)c2ccccc12	-13	.	2%	?	.	?
CCOC(=O)c1sc(NC(=O)CSc2nnc(Cc3ccccc3)o2)c(C(=O)OCC)c1C	0	.	-19%	6.3µM*	.	?
COc1ccc2c3c1OC1C(=O)CC[C@@]4(O)[C@@H](C2)N(C)CC[C@]314 (stereo not given in full)	-80*	-24%	.	?	-11%	.
COc1ccc(/C=N/N=C2/NC(=O)C(CC(=O)NC(C)C)S2)cc1 (stereo not given)	-24	-18%	?	1%	-10%	7%
O=C(NCCc1ccccc1)c1ccc2nc(-c3ccco3)c(-c3ccco3)nc2c1	.	.	?	11µM*	.	?
COCC1CCCN(Cc2ccc3c(c2)CN(C(=O)c2cccnc2OC)CCO3)C1 (stereo not given)	.	-10%	.	.	?	.
Cc1ccc(OCC(=O)Nc2ccc3nc(Nc4cccc(Cl)c4)cc(C)c3c2)cc1	4	3%	?	.	11%	0%[46.1 µM]
CCn1c(=O)n(CC)c2cc(N3CCCC3)c(NC(=O)c3cc(Br)ccc3OC)cc21	-70*	.	.	?	.	.
CC(C(O)c1ccc(O)cc1)N1CCC(Cc2ccccc2)CC1 (stereo not given)	?	?	23µM*	?	-22%	21µM*
COc1ccc(CC(=O)Nc2nc(-c3cc(OC)ccc3OC)cs2)cc1	-23	11µM*	?	13µM*	?	?
CS(=O)(=O)N1CCN(c2ccc(NC(=S)NC(=O)c3ccc4c(c3)OCO4)cc2)CC1	-39	21%	4%[46.1 µM]	10µM*	5%	4%[46.1 µM]
Clc1cccc(Nc2cc3c(cn2)ncn3Cc2ccco2)c1	29	.	.	.	.	.

High-throughput results (PubChem BioAssay)
